# Bioassay records deposited in PubChem BioAssay by National Center for Advancing Translational Sciences (NCATS).
# ClpP mod: qHTS Assay for Activators of ClpP | 340,000 compounds, 1.9% hits | Potency, µM (doses to about 57.5 µM), without a hit: at the highest dose activity change, negative = active | AID 651965, 2013 | purified B. subtilis ClpP, FRET peptide cleavage, 20 min | ATP-dependent Clp protease proteolytic subunit (Bacillus subtilis (strain 168)), P80244; active = well fitted falling curve with a large enough effect; inconclusive = small, poorly fitted or top-dose-only effect; inactive = no such curve, though single readings can be large or run the other way; note: potency is the fitted concentration of half-maximal effect; the source files actives as falling curves though it sought activators and does not explain the sign; nearly all actives have a fitted effect of over 65% in size
# Target sequence (P80244 whole entry, looked up): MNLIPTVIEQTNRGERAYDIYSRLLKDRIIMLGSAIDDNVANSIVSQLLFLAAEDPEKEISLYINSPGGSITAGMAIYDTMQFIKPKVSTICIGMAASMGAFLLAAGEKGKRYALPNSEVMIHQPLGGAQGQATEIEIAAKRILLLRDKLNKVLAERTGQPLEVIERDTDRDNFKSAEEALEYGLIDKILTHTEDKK
#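 Purified B. subtilis ClpP, 10 microg/mL final in Tris/HCl pH8 with KCl, BSA, glycerol and Tween-20, cleaved an Abz/nitrotyrosine-quenched decapeptide. Fluorescence (ex 320, em 430) was read at 0 and 20 min at room temperature. Delta was normalized to 5.8 microM ADEP and DMSO/no-enzyme controls.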
# TDP1 cell noCPT: qHTS for Inhibitors of human tyrosyl-DNA phosphodiesterase 1 (TDP1): qHTS in cells in absence of CPT. Potency, µM (highest dose often 46.2 µM), inactives show at the highest dose activity change, negative = growth inhibition, usual class: inhibitors. 420,000 compounds, 15% hits. DT40 Tdp1-/- hTDP1 cells, no CPT, ATP luminescence, 48 h; note: potency is the fitted concentration of half-maximal effect; % is set by controls: 0 for no effect and ±100 for the full control effect; nearly all actives have a fitted effect of over 55% in size
#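 Seeded 400 DT40-hTDP1 cells/well (vehicle DMSO, no 20 nM CPT); pinned compounds; ≥48 hr at 37 °C; CellTiter-Glo luminescence as viability measure.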
# DRD3 antagonist: antagonists of human D3 dopamine receptor; 360,000 compounds, 2.5% hits; max response, negative = inhibition, %; D3R cells, DiscoveRx beta-arrestin luminescence, antagonist mode; hits give low values; AID 652054; P35462; in the data active = max response below about -50%; inconclusive = no clear call, values can overlap the other calls; note: % is set by controls: 0 for no effect and ±100 for the full control effect
# Target sequence (P35462 whole entry, looked up): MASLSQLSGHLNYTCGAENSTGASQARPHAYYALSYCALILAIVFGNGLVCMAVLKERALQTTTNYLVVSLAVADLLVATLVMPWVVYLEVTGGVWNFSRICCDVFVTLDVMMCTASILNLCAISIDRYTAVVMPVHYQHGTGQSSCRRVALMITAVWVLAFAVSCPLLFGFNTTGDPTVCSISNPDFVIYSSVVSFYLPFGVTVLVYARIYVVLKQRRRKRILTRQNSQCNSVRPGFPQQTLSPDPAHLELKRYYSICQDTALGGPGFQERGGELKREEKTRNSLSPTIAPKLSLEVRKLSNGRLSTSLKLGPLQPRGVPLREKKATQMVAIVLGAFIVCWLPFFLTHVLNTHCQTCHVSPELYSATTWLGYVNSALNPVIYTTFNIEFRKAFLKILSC
#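 Cells plated overnight at 1500 cells/well, then exposed to library compounds with dopamine controls for 90 minutes at 37 degrees C. DiscoveRx reagent added for 30–60 minutes at room temperature; luminescence read, quantitative HTS format.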
# DRD3 agonist: activates the human D3 dopamine receptor; 410,000 compounds, 0.58% hits; D3R DiscoveRx beta-arrestin cells, luminescence, 90 min; max activation, %; in the data active = max activation above about 30%; note: 0% is about no effect
#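 Cells at 1500/well, incubated overnight, then treated with pinned compounds (dopamine as control) for 90 min at 37 degrees C. DiscoveRx reagent added for 30 - 60 minutes at room temperature; luminescence read.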
# IL-1B inflam inh: blocks inflammasome-driven IL-1 beta release | THP-1 LPS/ATP IL-1B secretion, AlphaLISA, 16 h; hits give low values | activity change, % at 57.5 µM | 360,000 compounds, 4.7% hits; in the data active = activity change below about -50%; inconclusive = mostly about -30% to -49%; note: % is set by controls: 0 for no effect and ±100 for the full control effect
#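 Secreted IL-1B measured by AlphaLISA bead assay after 16 h compound exposure of THP-1 cells; compounds (final up to 57.5 uM) added 1 h before LPS (250 ng/mL) and ATP (1.25 mM) stimulation; lower signal means less secretion.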
# DT40 TDP1 CPT: DT40-hTDP1 cell growth loss with CPT. Potency, µM (series often up to 46.2 µM), inactives show top-dose activity change, negative = growth inhibition, most hits filed as inhibitors. chicken DT40 Tdp1-/-;hTDP1 cells + 20 nM CPT, ATP luminescence, 48 h. 420,000 compounds, 12% hits; note: potency is the fitted concentration of half-maximal effect; % is set by controls: 0 for no effect and ±100 for the full control effect; nearly all actives have a fitted effect of over 55% in size
#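 Chicken DT40 Tdp1-/- cells complemented with human TDP1, 400 cells/well, exposed to compounds plus 20 nM camptothecin for at least 48 h at 37 C; viability read as ATP content by CellTiter-Glo luminescence.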
# Active calls of the source: *; ? = inconclusive; . = no result shown. Only some compounds are listed: those with a hit (about 21% of all), similar ones and a draw of the others. Unless noted, calls come from the whole dose curve; as a rule, active = well fitted inhibition curve with a large enough effect; inconclusive = small, poorly fitted or top-dose-only effect; inactive = flat fitted curve, though single readings scatter.
SMILES,ClpP mod,TDP1 cell noCPT,DRD3 antagonist,DRD3 agonist,IL-1B inflam inh,DT40 TDP1 CPT
O=C(CSc1ncn[nH]1)Nc1ccccc1Sc1ccc(Cl)cc1,-5%,?,0,-1,?,?
COc1ccc(-n2c(=O)c3c4c(sc3n(Cc3c(F)cccc3Cl)c2=O)CN(C(C)=O)CC4)cc1OC,-1%,?,.,-12,.,?
O=S(=O)(Cc1cc(NCc2ccccc2)nc(-c2ccncc2)n1)c1ccccc1,.,-24%,11,0,55,6%
Cc1cc(NC(=O)C(C)SCC(=O)N(C)Cc2c(F)cccc2Cl)no1 (stereo not given),.,?,-7,3,9,?
COC(=O)c1ccc(NC(=O)CSc2nnc(COc3c(C)cccc3C)o2)cc1,1%,0%,14,0,0,-10%
COc1ccc(CNc2ncncc2-c2ccoc2)c(OC)c1,.,?,.,.,.,23µM*
CCOC(=O)c1c(NC(=O)COC(=O)c2ccc(C)s2)sc2c1CC(C)(C)NC2(C)C,-9%,18µM*,-11,1,-59*,?
COc1cccc(NC(=O)CSc2nc3ccc(NC(=O)c4ccco4)cc3s2)c1,-18%,18µM*,.,7,.,13µM*
O=c1cc(CO)oc(C(Nc2ccccn2)c2ccccc2F)c1O (stereo not given),-5%,-21%,-51*,-5,-21,?
COc1ccc(N2CCN(C(=O)c3oc4ccccc4c3NC(=O)CCc3cc(OC)no3)CC2)cc1,-2%,-21%,8,4,-22,?
COc1ccc(/C=C2\SC(=S)N(CCCC(=O)NNC(=O)c3ccccc3O)C2=O)cc1,.,8.2µM*,-13,3,69,?
COc1ccccc1NC(=O)CC1SC(=N)N(c2ccccc2)C1=O (stereo not given),-1%,?,0,-14,-7,-17%
COc1ccc(/C=C(\C#N)c2nc3ccc(C)cc3[nH]2)cc1Oc1ccc(C(F)(F)F)cc1[N+](=O)[O-],0%,16µM*,-9,1,51,?
Cc1ccc(-c2nc(-c3cc4c([nH]c3=O)CC(C)(C)CC4=O)sc2C)cc1,-16%,?,.,8,.,?
COCCNc1ncnc2c1ncn2[C@H]1CN(Cc2ccncc2)C[C@@H](CO)O1,-4%,-4%,-7,7,4,-12%
Cc1ccc(N2CCN(S(=O)(=O)c3nnc(NC(=O)c4ccco4)s3)CC2)cc1,-6%,-14%,16,-2,22,-2%
Cc1nnc(-c2ccccc2)c(=O)n1/N=C/c1c(O)ccc2ccccc12,-8%,5.2µM*,0,8,108,4.1µM*
O=C(NC1CCCC1)c1ccc(COc2ccccc2Br)o1,-3%,?,-17,-3,-5,?
Cc1ccc(CC#N)c(-c2c(CC#N)ccc(C)c2C)c1C,0%,23µM*,-1,1,21,?
O=C(CSc1nnc(C2CC2)n1C1CC1)c1cccs1,2%,19%,6,-2,3,1%
O=C(CCS(=O)(=O)Cc1ccccc1F)N1CCc2ccccc2C1,1%,16µM*,-3,-11,21,23µM*
COc1ccc(C(=O)N2CCC[C@@]3(CCN(Cc4ccncc4)C3)C2)cc1,.,-3%,.,.,.,1%
Cc1cc(C)c2c(=O)c3c(oc2c1)C(=O)N(CCO)C3c1cccc(O)c1 (stereo not given),?,-16%,-17,-8,-58*,-14%
COCC(=O)N1CCC[C@@]2(CCN(c3ccncc3)C2)C1,.,-5%,.,.,.,-2%
COc1ccc(C(=O)c2cc([N+](=O)[O-])ccc2N2CCN(C)CC2)cc1,.,3.3µM*,-19,-6,38,2.6µM*
SMILES,ClpP mod,TDP1 cell noCPT,DRD3 antagonist,DRD3 agonist,IL-1B inflam inh,DT40 TDP1 CPT
Fc1ccc2ncc3c(-c4ccccc4)n[nH]c3c2c1,-4%,-15%,.,6,.,-4%
O=C(NCCCn1ccnc1)C1CCN(S(=O)(=O)c2ccc(F)cc2)CC1,.,-17%,-7,-7,20,1%
COc1ccc(-c2csc(NC(=O)C3=NN(c4ccccc4)C(=O)CC3)n2)cc1,.,16µM*,103,27,-24,15µM*
CC1(C)C([N+](=O)[O-])C(c2ccc(Cl)cc2)NC(c2ccc(Cl)cc2)C1[N+](=O)[O-] (stereo not given),-2%,1%,-21,-5,0,-23%
COc1ccc(-c2c([C@H]3[C@H]4C=CC[C@@H](C)[C@@H]4C(=O)N3Cc3ccccc3)ccc3ccccc23)cc1,-22%,10µM*,1,10,-10,10µM*
CC1CCN(S(=O)(=O)c2ccc3c(c2)N(CC(=O)N2CCN(c4ccc(Cl)cc4)CC2)C(=O)CO3)CC1,-1%,.,.,-1,.,.
COc1cc(/C=N/n2nnnc2Nc2ccccc2)cc(OC)c1OC,-6%,18µM*,1,0,?,15µM*
COc1cc(/C=C(/C#N)c2nc3ccccc3c(=O)[nH]2)ccc1O,0%,-24%,11,7,-4,-18%
CC(C)c1ccc(NC(=O)c2cc3c(=O)oc4ccccc4c3s2)cc1,-12%,-15%,.,0,.,-1%
CCOc1ccc(NC(=O)CCC(=O)c2ccc(OC)cc2)cc1,-1%,-2%,-12,-3,2,-4%
COc1ccc(S(=O)(=O)N(Cc2cc3cc(C)ccc3[nH]c2=O)CC2CCCO2)cc1 (stereo not given),?,21µM*,25,11,-16,?
CCc1nc2ccc(C(=O)NCc3ccc4c(c3)OCO4)cn2c1N(CC)CCOC,-1%,?,12,1,-15,?
CN(C)/C=C1\NC(=S)N(c2ccccc2)C1=O,.,-10%,0,6,-5,32%
CC(=O)N1c2c(cc(Br)cc2S(=O)(=O)NCc2ccc(C)cc2)CC1C (stereo not given),.,-27%,?,-17,14,7%
Cn1c(=O)c(=O)n(C)c2cc(S(=O)(=O)N3CCCC3C(=O)NCc3cccs3)ccc21 (stereo not given),.,2%,-2,3,8,-16%
Cc1c(C)c2ccc(OCC(=O)c3ccccc3)cc2oc1=O,?,?,2,-1,-11,?
O=C(CNCc1cccnc1)Nc1cc(C(F)(F)F)ccc1N1CCOCC1,-6%,1%,-19,-8,27,-9%
O=C1CC[C@@H]2CC3(C[C@@H]4CCN1[C@H]24)Nc1cc(Cl)ccc1NC3=NC1CCCCC1 (stereo not given in full),2%,-22%,-63*,-35,-13,0%
